Out of some 5,500 compounds screened, about 2,000 (36%) were called active. Another 18% or so got no clear call; they are omitted. Rule as the data show it: active = normalized growth mostly below about 0.91 (no sharp cut-off); inconclusive = no clear call, values can overlap the other calls; inactive = mostly above about 0.92. The list shows a part of the results.
Assay: chemical genetic growth profiling, strain panel (AID 1159580);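 also: tested at 20 µM; growth read once vehicle control cultures reached saturation at 30 °C; 1 = growth at the plate median or of vehicle wells; lower values mean less growth of the strain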
Settings: S. cerevisiae deletion strains, growth OD

Measured: normalized growth

COc1cc(-c2coc3cc(O)c(OC)c(O)c3c2=O)cc(O)c1OC
inactive: locus YHR030C, strain SLT2, hits give low values 1.02 | locus YHR079C, strain IRE1, hits give low values 1.03 | locus YJL095W, strain BCK1, hits give low values 1.02 | locus YJR066W, strain TOR1, hits give low values 0.969 | locus YLR113W, strain HOG1, hits give low values 1.02 | locus YNL183C, strain NPR1, hits give low values 1 | locus YOR231W, strain MKK1, hits give low values 1.03 | locus YPL256C, strain CLN2, hits give low values 1.07
